JMJD2A Tudor inh – blocks the human JMJD2A Tudor domain; AlphaScreen JMJD2A-Tudor / H3K4me3 peptide binding; Potency, µM (doses to about 114 µM), inactives show at the top dose activity change, negative = inhibition, most hits filed as inhibitors; 4.4% of 390,000 active; also: % is scaled to controls: 0 for no effect and ±100 for the full control effect; nearly all actives have a fitted effect of over 50% in size
G9a inh – inhibitors of human histone lysine methyltransferase G9a; Potency, µM (titrated, usually from 102 µM), without a hit: at the highest dose activity, negative = inhibition, actives largely listed as inhibitors; Q96KQ7; 8.8% of 350,000 active; G9a H3K9 monomethylation, AlphaScreen, 2 h; AID 504332; also: % is scaled to controls: 0 for no effect and ±100 for the full control effect; nearly all actives have a fitted effect of over 75% in size
Target sequence (Q96KQ7 913-1193 limits assumed): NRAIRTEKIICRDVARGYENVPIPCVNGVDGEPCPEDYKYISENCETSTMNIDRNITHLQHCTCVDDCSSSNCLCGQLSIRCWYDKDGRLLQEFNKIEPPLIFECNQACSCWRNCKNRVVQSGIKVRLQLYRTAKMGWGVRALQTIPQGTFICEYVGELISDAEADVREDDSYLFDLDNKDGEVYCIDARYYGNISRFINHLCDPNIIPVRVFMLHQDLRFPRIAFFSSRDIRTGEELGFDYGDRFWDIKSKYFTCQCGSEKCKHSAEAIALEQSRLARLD
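G9a (20 nM) was preincubated 15 min with compound, then reacted 2 h at room temperature with 500 nM biotin-H3K9 peptide and 20 µM SAM. Monomethyl-H3K9 detected by AlphaScreen using anti-H3K9me1 antibody.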
HP1b binding inh – inhibitors of HP1-beta chromodomain binding to methylated histone tails | Potency, µM (doses to about 114 µM), without a hit: at the highest dose activity change, negative = inhibition, most hits filed as inhibitors | P83916 | 0.56% of 390,000 active | AlphaScreen HP1-beta / biotin-H3K9me3 peptide binding; also: nearly all actives have a fitted effect of over 70% in size
Target sequence (P83916 whole entry, looked up): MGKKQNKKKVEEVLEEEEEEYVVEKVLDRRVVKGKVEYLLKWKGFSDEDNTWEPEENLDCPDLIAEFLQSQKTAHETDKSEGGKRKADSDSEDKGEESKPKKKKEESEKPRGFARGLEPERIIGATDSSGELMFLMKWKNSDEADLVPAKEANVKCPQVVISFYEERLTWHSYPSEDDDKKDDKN
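AlphaScreen: HP1-beta (50 nM) preformed 30 min with biotin-H3(1-18)K9me3 peptide (50 nM) in PBS pH 7.4, 0.01% Tween-20. Compound added for 30 min at RT, then streptavidin donor/nickel chelate acceptor beads (10 ug/mL) for 30 min.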
BAZ2B block – blocks human BAZ2B; Q9UIF8; AlphaScreen BAZ2B-H3K14Ac peptide displacement; Potency, µM (titrated, usually from 114 µM), for the others: at the top dose activity change, negative = inhibition, actives largely listed as inhibitors; 4.4% of 360,000 active; also: % is scaled to controls: 0 for no effect and ±100 for the full control effect; nearly all actives have a fitted effect of over 60% in size
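Inhibition is scored as reduced AlphaScreen emission. The BAZ2B/b-H3(5-23)K14Ac complex (50 nM each) in PBS pH 7.4, 0.01% Tween-20 meets compound (up to 110 uM) for 30 min at RT before bead addition.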
Sfp inh – Sfp phosphopantetheinyl transferase inhibition | Q9F4F7 | AID 1490 | 3.5% of 310,000 active | Potency, µM, inactives show largest response in the series, negative = inhibition, actives largely listed as inhibitors | Biochemical Sfp PPTase activity, qHTS;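 also: the enzyme is Sfp with the accession as filed and its product quenches rhodamine fluorescence; 0% = enzyme reaction without inhibitor and -100% = no enzyme wells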
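After 15 min at room temperature with compound, 15 nM Sfp received 5 uM rhodamine-CoA plus 12.5 uM BHQ-2-ybbR (50 mM Hepes pH 7.6, 10 mM MgCl2). Rate came from the fluorescence difference over 30 min, ex 525/em 598 nm.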
L3MBTL1 block – inhibitors of human L3MBTL1; AlphaScreen L3MBTL1–H3K9me1 peptide binding; Potency, µM (highest dose often 57.1 µM), for inactives: at the top dose activity, negative = inhibition, actives largely listed as inhibitors; 0.66% of 230,000 active; AID 485360; also: % is scaled to controls: 0 for no effect and ±100 for the full control effect; nearly all actives have a fitted effect of over 60% in size
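Read-out is AlphaScreen signal from streptavidin donor and nickel chelate acceptor beads (10 ug/mL final each) bridging L3MBTL1 (50 nM) and biotinylated K9-monomethylated H3(1-15) peptide (75 nM), after 30 min compound exposure at room temperature.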
* marks the source's active call; other numbers are inactive results; ! = not active in a repeat; [ ] = dose if it differs, or a comment. Hits are enriched below; roughly 12% of the tested compounds scored in any of these assays. Calls follow the shape of the dose curve; as a rule, active = well fitted curve in the direction sought with a large enough effect; inconclusive = small, poorly fitted or top-dose-only effect, or another doubt; inactive = no such curve, though single readings can be large; an effect the other way counts as inactive or inconclusive. Potency is read from the fitted curve at half-maximal effect.

`CCOC(=O)c1cc(CC)sc1NC(=O)C(c1ccccc1)c1ccccc1` gave JMJD2A Tudor inh 24%, G9a inh 65%, HP1b binding inh 55%, BAZ2B block 10%, Sfp inh 8% and L3MBTL1 block 10%.
For CCOC(=O)c1c(C)c(-c2ccccc2)n(CC(=O)NC2CCCCCC2)c1C the results were JMJD2A Tudor inh 0%, G9a inh -3%[59 µM], HP1b binding inh 26% and BAZ2B block -14%.
CCOC(=O)CC1=NN(c2ccccc2)C(=O)/C1=C\c1ccc(OC)cc1OC was read as JMJD2A Tudor inh 14µM*, G9a inh 10µM*, HP1b binding inh 16µM*, BAZ2B block 11µM*, Sfp inh -17% and L3MBTL1 block -10%.
For CC(=O)N1[C@H](Cc2ccccc2)C=C[C@]1(C)C(=O)NCc1ccc(C)o1 the results were JMJD2A Tudor inh -20%, G9a inh 6.3µM*, HP1b binding inh 19%, BAZ2B block -11%, Sfp inh 45µM*! and L3MBTL1 block -22%.
`COc1ccc(/C=C2\CN(Cc3ccccc3)C/C(=C\c3ccc(OC)cc3)C2=O)cc1` gave JMJD2A Tudor inh inconclusive, G9a inh 18µM*, HP1b binding inh inconclusive, BAZ2B block inconclusive, Sfp inh inconclusive and L3MBTL1 block -17%.
`Cc1ccc(-n2ncc(C(=O)NCc3ccc4c(c3)OCO4)c2C2CCN(C(=O)OC(C)(C)C)CC2)c(C)c1` gave JMJD2A Tudor inh -25%, G9a inh -29%[59 µM], HP1b binding inh 17% and BAZ2B block -3%[57.1 µM].
COc1ccccc1CNc1cc(C)nc2nc(-c3ccc(C)cc3)nn12 was read as JMJD2A Tudor inh -6%, G9a inh -2%[59 µM], HP1b binding inh 26%[57 µM] and BAZ2B block -2%.
Screening Cn1c(SCC(=O)NCCc2ccccc2)nnc1-c1ccco1 returned JMJD2A Tudor inh 89µM*, G9a inh 12%[12.7 µM], HP1b binding inh -12%, BAZ2B block 4%, Sfp inh 20% and L3MBTL1 block -2%.
Screening Cc1ccc(-n2ncc3c(NCCCN4CCOCC4)ncnc32)cc1C returned JMJD2A Tudor inh -17%, G9a inh 6%[59 µM], HP1b binding inh 24% and BAZ2B block 2%.
For CC(Nc1nc(=S)nc(Nc2ccc(F)cc2)[nH]1)c1ccccc1 (stereo not drawn) the results were JMJD2A Tudor inh -26%, HP1b binding inh -11%, BAZ2B block -13%, Sfp inh 45µM* and L3MBTL1 block -1%.
`Cc1[nH]c2ccccc2c1/C=N\NC(=O)CNc1ccc2c(c1)OCO2` gave JMJD2A Tudor inh inconclusive, G9a inh 10µM*, HP1b binding inh inconclusive, BAZ2B block 45µM*, Sfp inh -18% and L3MBTL1 block -11%.
`CN(Cc1ccc(F)cc1)S(=O)(=O)c1nnc(NC(=O)c2ccccc2Cl)s1` gave JMJD2A Tudor inh 6%, G9a inh inconclusive, HP1b binding inh 49% and BAZ2B block -4%.
CCc1ccc(-n2nc(CO)c(C(=O)NCCCCc3ccccc3)n2)cc1 was read as JMJD2A Tudor inh -12%, G9a inh 8%[59 µM], HP1b binding inh 17% and BAZ2B block 2%.
For CCOC(=O)c1c(NC(=O)c2cccnc2Cl)sc(C(=O)N(C)C)c1C the results were JMJD2A Tudor inh -13%, G9a inh 25µM*, HP1b binding inh -11%, BAZ2B block 0%, Sfp inh 20% and L3MBTL1 block 3%.
Screening CC(=O)c1cccc(NC(=O)/C(=C\c2cccnc2)NC(=O)c2ccccc2)c1 returned JMJD2A Tudor inh 8%, G9a inh 14%, HP1b binding inh 24%, BAZ2B block -2% and Sfp inh 17%.
O=C(CSc1nc(-c2cccs2)nc2cc(=O)[nH]n12)Nc1ccccc1 was read as JMJD2A Tudor inh -24%, G9a inh 17%[59 µM], HP1b binding inh 32% and BAZ2B block 56µM*.
For COc1ccc(OC)c2sc(Cl)nc12 the results were JMJD2A Tudor inh 4%, G9a inh 28µM*, HP1b binding inh -4%, BAZ2B block 9%, Sfp inh -19% and L3MBTL1 block 5%.
Screening Cc1cccc(N2CCN(C(=O)c3ccc4c(c3)NC(=O)C(CSCc3ccc(F)cc3)N4)CC2C)c1 (stereo not drawn) returned G9a inh 14µM*, BAZ2B block -28%[57.1 µM] and Sfp inh 56µM*.
Screening COc1ccc2nc(SCC(=O)NCc3ccccc3)[nH]c2c1 returned JMJD2A Tudor inh -16%, G9a inh -7%, HP1b binding inh 21%, BAZ2B block -22%, Sfp inh 9% and L3MBTL1 block -4%.
For CN(C(=O)c1ccc(C#N)cc1)c1nnc(-c2cnccn2)s1 the results were JMJD2A Tudor inh -8%, G9a inh 11%[12.7 µM], HP1b binding inh 36%, BAZ2B block -5% and Sfp inh 23%.
For CC(C)CCCC(C)NC(C)C (stereo not drawn) the results were G9a inh -29%[12.7 µM] and Sfp inh 12%.
Screening COC(=O)c1ccccc1NC(=O)CN1C(=O)COc2ccc(Cl)cc21 returned JMJD2A Tudor inh -3%, G9a inh 14%[59 µM], HP1b binding inh 31% and BAZ2B block 5%.
`COc1cc2c(c(OC)c1CC=C(C)C)C[C@H](c1ccc(O)cc1O)CO2` gave JMJD2A Tudor inh 56µM* and HP1b binding inh -31%.
`O=C(CSc1ccc(-c2ccco2)nn1)c1ccc(F)cc1` gave JMJD2A Tudor inh 45µM*, G9a inh 40µM*, HP1b binding inh inconclusive, BAZ2B block -34%, Sfp inh 32µM* and L3MBTL1 block -15%.
For C=CCOc1cccc(C2/C(=C(/O)c3ccc4c(c3)CC(C)O4)C(=O)C(=O)N2CCN2CCOCC2)c1 (stereo not drawn) the results were JMJD2A Tudor inh -12%, G9a inh 50µM*, HP1b binding inh 11%, BAZ2B block -22%[57.1 µM] and Sfp inh 6%.
Screening COc1ccc(CCNC(=O)c2cc(Nc3cc(C)cc(C)c3)nc3ccccc23)cc1OC returned JMJD2A Tudor inh -19%, G9a inh 8%[59 µM] and HP1b binding inh 40%.
`COC(=O)c1ccc(C(NC(=O)OCc2ccccc2)/C(F)=C/[C@@H](C)C(=O)Nc2ccc(OC)cc2)cc1` (stereo partly drawn) gave Sfp inh 19%.
`Cc1nc2ccccc2c2oc(C(=O)N3CCC(N4CCCCC4)CC3)cc12` gave JMJD2A Tudor inh -25%, G9a inh 71µM*, HP1b binding inh 17%, BAZ2B block -3%, Sfp inh 13% and L3MBTL1 block 16%.

Screens deposited in PubChem by National Center for Advancing Translational Sciences (NCATS).
